From the OligoGym collection come the findings set out here.
Also: reference of the scale not given here.

For the first test, the target named is EHD3. The test is described as follows: pooled miR-30 sensor sort-seq; sequence = guide strand. The conditions noted are these: shRNA.
The sequence TTGACCAGCTCCTTCTTCTTGT returned a sensor-assay potency score (higher = more potent) of 0.288.

For the sequence TTGATGAGGTCGTTGAGCTTGC, the sensor-assay potency score (higher = more potent) is 0.159. On the same count and under the same terms, under TTCTTCTTGTTGTCCTTCCCGA stands -0.7; under TTGATGACTTCTGAGAACTCAT, -0.245. Consider TAGAAGATCTCGTCGTACATGG, for which the sensor-assay potency score (higher = more potent) is -0.19. On the same count and under the same terms, to TAGGAAAGAACAGAGCTCCTGG belongs 0.716; to TTCAGCACCACTCGCATCTTGT, -0.387; to TTGTCCTTCCCGAACACCGAGG, -1.14. Same read-out and setting: to TTTGTGGGCATCGAAGAGCAGA belongs -1.26; to TCGAAGAGCAGAATGATGCGGT, 0.407. Still for that read-out and setting: under AAACTCGTCGTCGTCCAGCATG stands -1.38.

A further test deals with EHMT2. The description is as above. The conditions noted are these: shRNA.
The sequence TTGCTCTGCTGGTCGCTCTGGA displayed a sensor-assay potency score (higher = more potent) of -0.425. Same read-out and setting: under TTGAGCTTCAGAAGCATCCTCC stands 0.398; under TTAGTTGTTCAGTTAGAGCTTC, 0.313; under TAGCATGCGGATCACCTCGATG, -1.39.

TTCATGGTGGACGTCTCGCAGT registered a sensor-assay potency score (higher = more potent) of -1.22. On the same count and under the same terms, to TTACACTCGAAAATCAGCGGAG belongs -0.173. Same read-out and setting: to TGAGTGGACATCATCACTCATG belongs -1.27; to TTGACGTCCACCTGTCCTGTGC, -0.646; to TTCTTCTTGGCCTTGCGCCGGC, -0.437. Regarding TTGAGTTGAAGCGCAAACCACA, the sensor-assay potency score (higher = more potent) is -1.4. On the same count and under the same terms, under TAGAGCTTCAACTTCAGACTTG stands 0.68.

ATCCTTGTTGTCTAAGTCGAAG gave a sensor-assay potency score (higher = more potent) of -1.84.

The target in a further test is EID2B. The description is as above. To be noted: shRNA.
Sequence TTCCTGACAACTCTATTTCTTT gave a sensor-assay potency score (higher = more potent) of -0.963. The same measure, in the same setting: under TTCTATTGAATATTTACTGTTC stands 0.0406. Still for that read-out and setting: under TTTTCTTTCATCACTTAGGTTC stands -0.263. TTTTTTCTCATATCTTTGCAAA had a sensor-assay potency score (higher = more potent) of -1.11.

In turn, TAACTAAACTGGCACAGCCTGC registered a sensor-assay potency score (higher = more potent) of -0.861. Sequence TAAGTCAGAAGTGTCTTGGGAC had a sensor-assay potency score (higher = more potent) of 0.252. On the same count and under the same terms, under ATACTCGCGGAACAACAGCTGC stands -1.3. On the same count and under the same terms, to TTGACATGACCACAAATTGTGA belongs -1.04.

For the sequence TAAACTGGCACAGCCTGCCTGT, the sensor-assay potency score (higher = more potent) was -0.54. The same measure, in the same setting: under TCGCGGAACAACAGCTGCCGGT stands -1.55; under TTTTCTATTGAATATTTACTGT, -0.85. Still for that read-out and setting: to TATCTTTGCAAAACCATCCTTT belongs -0.0384.

Another test has as its target EIF1. The test is described as above. The conditions noted are these: shRNA.
Take TTTATCGTAATCATCAGCGATC: the sensor-assay potency score (higher = more potent) was -0.622.

For the sequence TCTTTTTATCGTAATCATCAGC, the sensor-assay potency score (higher = more potent) is -0.92. On the same count and under the same terms, to TTATATGGATATAATCCTCAGT belongs -0.502; to TTGCAGGCAAACTTTTTCTTAA, -0.992; to TTACTTGCATCAGCAAAGGGGT, -1.07.
